Bioassay records from PubChem.
USP30 inh: inhibitors of human USP30 deubiquitinase. AID 1645860, 2021. Ubiquitin carboxyl-terminal hydrolase 30 (Homo sapiens), Q70CQ3. purified USP30, Ub-rhodamine cleavage fluorescence. inhibition, % at 25 µM. actives 5.3% (n = 47,000)
Target sequence (Q70CQ3 whole entry, looked up): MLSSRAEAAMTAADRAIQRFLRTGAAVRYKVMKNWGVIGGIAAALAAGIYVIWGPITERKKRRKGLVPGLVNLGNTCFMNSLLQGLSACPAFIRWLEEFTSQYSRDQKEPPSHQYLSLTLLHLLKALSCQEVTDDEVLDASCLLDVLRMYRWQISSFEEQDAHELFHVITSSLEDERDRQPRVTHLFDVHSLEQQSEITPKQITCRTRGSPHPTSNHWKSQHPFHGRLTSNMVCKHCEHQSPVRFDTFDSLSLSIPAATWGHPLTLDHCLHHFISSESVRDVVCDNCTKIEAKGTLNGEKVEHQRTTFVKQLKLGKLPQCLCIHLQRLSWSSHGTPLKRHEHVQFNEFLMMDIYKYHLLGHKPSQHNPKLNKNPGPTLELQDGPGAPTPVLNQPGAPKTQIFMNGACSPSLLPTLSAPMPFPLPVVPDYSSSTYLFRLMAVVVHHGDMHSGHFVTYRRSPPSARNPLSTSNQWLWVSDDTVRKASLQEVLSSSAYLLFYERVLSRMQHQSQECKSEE
OTUD3 inh: inhibitors of human OTUD3 deubiquitinase | actives 0.7% (n = 47,000) | purified OTUD3, Ub-rhodamine fluorescence, 2 h | inhibition, % at 25 µM | OTU domain-containing protein 3 (Homo sapiens), Q5T2D3
USP17 block: inhibitors of human USP17 deubiquitinase. actives 6.5% (n = 47,000). inhibition, % at 50 µM. purified USP17, Ub-rhodamine cleavage fluorescence, 3 h. AID 1645855, 2021
USP28 block: inhibitors of human USP28 deubiquitinase. Ubiquitin carboxyl-terminal hydrolase 28 (Homo sapiens), Q96RU2. purified USP28, Ub-rhodamine cleavage fluorescence, 30 min. inhibition, % at 25 µM. actives 3% (n = 47,000). AID 1645857, 2021
Active calls of the source: *; i = inactive; x = not tested or not shown. Sampled rows, rich in hits. Any-hit rate of the full collection: about 12%. No stated cut-off is given here; in the data, active means inhibition above about 30%; inactive means the rest.

SMILES | USP30 inh | OTUD3 inh | USP17 block | USP28 block
CC(C)NC(=O)N1CCCC1c1nnn2cc(-c3ccccc3)ccc12 (stereo unspecified) | -71 | -18 | -23 | -15
NC1=CC(=O)C(Nc2ccccc2O)=CC1=O | -35 | -7 | 42* | -5
Cc1cc(C)c(NC(=O)Cn2c(=O)n(Cc3ccccc3)c(=O)c3nn(C)cc32)c(C)c1 | 85* | 44* | 68* | 64*
Cn1c(=O)n(Cc2cccc(Cl)c2)c(=O)c2cnc(-c3ccncc3)nc21 | -498 | -166 | -141 | -145
O=C(COc1ccc(N2CC(C(=O)NCc3ccc4c(c3)OCO4)CC2=O)cc1)Nc1ccc(F)cc1 (stereo unspecified) | 57* | 4 | 57* | 8
CCN(Cc1ccccc1)c1nc2ccccc2nc1NS(=O)(=O)c1cc([N+](=O)[O-])ccc1C | 29 | 16 | 34* | 20
Cc1ccc(CN=C(NCC(=O)O)Nc2ccccc2)cc1 | -36 | 18 | 14 | 10
Cc1nn2c(CNC(=O)c3ccc4cc[nH]c4c3)c(C)nc2s1 | -24 | -8 | -9 | -10
Cc1ccc(COc2cc(C(=O)NCC3CCCO3)c3ccccc3n2)cc1 (stereo unspecified) | 46* | 4 | 5 | 3
COc1ccc(NC(=O)c2ncoc2-c2cccs2)c(OC)c1 | 9 | 0 | 46* | -6
Cc1cccc(Nc2ccc(NCCNC(=O)Nc3ccccc3F)nn2)n1 | x | 0 | 29 | x
Cc1cc2c(cc1C)NC(CC(=O)Nc1ccc(O)cc1)C(=O)N2 (stereo unspecified) | -50 | -2 | 64* | 24
COc1cccc(CN2CCC3(CC2)OC(C(=O)Nc2ccccc2)Cn2ccnc23)c1 (stereo unspecified) | 6 | 9 | 1 | 1
Cc1ccc(NC(=O)CCC(=O)Nc2ccc3nc(N4CCCCC4)cc(C)c3c2)c(Br)c1 | 34* | 10 | 63* | 18
COc1ccc(NC(=O)c2cc3c(C(F)(F)F)nn(C)c3s2)cc1 | 24 | 5 | 48* | 18
COc1cnc(CSc2ncccn2)cc1OCC(=O)Nc1cc(C)ccc1C | 55* | -5 | -16 | -17
Cc1nn(CC(=O)NCc2cccc(Cl)c2)c(C)c1S(=O)(=O)N(C)C | 4 | -2 | -7 | -3
COc1ccc(CCNC(=O)c2cc(-c3cccnc3)n[nH]2)cc1OC | 17 | 4 | 0 | 18
COc1cc2[nH]c3c(NCCCN4CCOCC4)ncnc3c2cc1OC | 24 | 6 | 19 | 7
Cc1ccccc1C(=O)Nc1ccc(Oc2ccc(C(C)(C)C)cc2)nc1 | 1 | 2 | 6 | 12
O=S(=O)(c1ccccc1)N1CCN(c2cc(-c3cccnc3)[nH]n2)CC1 | 22 | 6 | 28 | 14
Cc1ccc2c(=O)c(C(=O)N3CCOCC3)c[nH]c2n1 | -223 | -45 | -53 | -60
O=C(Nc1cccn(Cc2c(Cl)cccc2Cl)c1=O)c1ccccc1[N+](=O)[O-] | 46* | 15 | 9 | 81*
O=C(Cc1ccc(-n2c(=O)c3ccccc3n(CC(=O)Nc3ccc(Cl)cc3Cl)c2=O)cc1)NCc1ccco1 | 16 | 3 | 21 | 10
O=C(N[C@@H](Cc1ccccc1)C(=O)Nc1ccc2c(c1)OCCO2)c1cccnc1 | 9 | 0 | 6 | 3
SMILES | USP30 inh | OTUD3 inh | USP17 block | USP28 block
Cc1cc(OCC(=O)Nc2ccccc2F)nc(N2CCCC(C)C2)n1 (stereo unspecified) | 47* | 7 | 18 | 7
COc1ccccc1NC(=O)CN=C1NS(=O)(=O)C(c2ccc(F)cc2)=C1C | -3 | -6 | 12 | 1
Cc1nc2cc(NC(=O)C3CN(C(=O)c4cnccn4)C3)ccc2s1 | 4 | -1 | -16 | 54*
O=c1[nH]c(C2CCN(S(=O)(=O)c3ccc(S(=O)(=O)NC4CC4)cc3)CC2)nc2c1nnn2Cc1ccccc1 | 39* | 1 | 33* | 22
Cc1ccc2c(Nc3ccccc3)c(C(=O)N3CCCCC3)cnc2n1 | -1 | 5 | 1 | 5
COc1ccc(-c2cc(C(=O)Nc3ccnn3Cc3ccccc3)no2)cc1 | 32* | 0 | 37* | -3
O=C1CCCC2=C1C(c1ccccc1[N+](=O)[O-])n1c(nc3ccccc31)N2 (stereo unspecified) | -36 | -4 | 4 | -1
CCCc1noc(-c2ccc(-n3ncc(C(=O)N4CCN(C)CC4)c3C)nc2)n1 | 30* | 16 | 7 | 11
Cn1cnc(S(=O)(=O)N2CCOC(c3ccc(Nc4ccccn4)cn3)C2)c1 (stereo unspecified) | 12 | -2 | 0 | -10
COc1ccccc1NC(=O)N1CCC2(CC1)Nc1ccccc1-n1cccc12 | -16 | -2 | -12 | 2
COc1ccc(N2C(=O)[C@@H]3[C@H]4c5ccccc5C=CN4C(C(=O)Nc4ccc5c(c4)OCO5)[C@@H]3C2=O)cc1 (stereo partly specified) | -164 | -35 | 64* | -4
COc1ccc(-c2cc3nc([C@H](C)NC(=O)COc4ccccc4F)nn3cn2)cc1 | 47* | 23 | 38* | 12
CCOc1ccc(Nc2cc(C(=O)NCc3ccc(C)cc3)c3ccccc3n2)cc1 | x | 1 | 53* | x
O=C(c1ccccc1F)N1CCC2(CCCN2CC2CC2)CC1 | 3 | -1 | -12 | -2
Cc1nc2c(c(=O)c3ccccc3n2C)c(=O)n1Cc1ccco1 | -32 | 15 | 12 | 15
O=C(COc1nc2ccccc2nc1N1CCOCC1)Nc1cccc(S(=O)(=O)N2CCCCC2)c1 | -26 | 47* | -10 | -7
O=C1CCN(c2ncnc3c2oc2ccccc23)CC1 | i | -100 | -93 | -128
Cc1csc(-c2cn(CC(=O)Nc3ccc(C)c(F)c3)cn2)n1 | 24 | 19 | -7 | 13
CCC(=O)c1cn(CC(=O)NCCOc2ccc(Cl)cc2)c2ccccc12 | -7 | -13 | -3 | -18
N#CC1(c2ccccc2)CCC2(CC1)N=C(N)Nc1nc3cc4c(cc3n12)OCCCO4 (stereo unspecified) | 7 | -12 | 21 | 4
Cc1nnc(NC(=O)C2CCN(c3ccc(S(=O)(=O)N4CCCCC4)cc3[N+](=O)[O-])CC2)o1 | -16 | 0 | -76 | -17
c1csc(-c2nc(NCC3CCCO3)c3ccccc3n2)c1 (stereo unspecified) | 20 | 2 | 31* | 8
O=C(c1cscn1)N1CCC2(CC1)CC1(CO2)Nc2ccccc2-n2cccc21 (stereo unspecified) | -68 | -15 | 71* | -5
O=C(Nc1ccccc1F)c1ccc(C(=O)c2ccccc2)cc1 | 13 | 1 | 35* | 13
CSc1nc(C)c2c(n1)N(c1ccc(C(C)C)cc1)CC2 | 13 | 7 | 41* | 3
Cc1noc(-c2cc(=O)n(CC(=O)NCc3ccccc3F)c3ccccc23)n1 | 46* | 3 | 58* | 8
O=C(COc1ccc(Cl)cc1)N1CCC(c2c[nH]c3ccccc23)(c2c[nH]c3ccccc23)CC1 | 39* | 25 | x | 5
